Drawing on PubChem BioAssay AID1379 (National Center for Advancing Translational Sciences (NCATS), 2008), this text covers activity change, negative = inhibition and Potency for 45 compounds.

The whole screen tested about 200,000 compounds, of which about 560 (0.28%) were called active. The list comes from a sample in which actives are over-represented; it also holds similar structures and randomly drawn compounds. Entries that show only a call come without a potency. Values without a mark were called inactive. The call rests on the fitted dose curve; in most records, active means well fitted inhibition curve with a large enough effect; inconclusive means small, poorly fitted or top-dose-only effect; inactive means flat fitted curve, though single readings scatter.
Potency means the concentration at half of the fitted maximal effect.

The assay addresses Luciferin 4-monooxygenase (Photuris pensylvanica) (UniProt Q27757). As to the kind of experiment: Counterscreen for Luciferase (Kinase-Glo TM) Inhibition. Further: nearly all actives have a fitted effect of over 60% in size. To be noted: ATP luminescence, 8 min; series mostly up to 38.3 µM. As to the method:
NCGC Assay Overview: NIH Molecular Libraries Screening Centers Network [MLSCN] NIH Chemical Genomics Center [NCGC] MLSCN Grant: None Luciferase (Kinase-Glo, Promega Corporation) was assayed for its ability to generate light using ATP and luciferin as substrates. The ATP concentration in the assay (10 uM) was within the linear range of enzyme activity for the assay conditions used.
NCGC Assay Protocol Summary: Four uL of substrate mix (final concentration, 50 mM imidazole pH 7.2, 50 mM KCl, 7 mM MgCl2, 10 uM ATP, 0.01% Tween 20, 0.05% BSA) was dispensed into white 1536 well plates. Twenty-three nL of compound was delivered by a pin tool and 2 uL of luciferase detection mix (Kinase-Glo, Promega)) was added. Following 8-minute incubation at ambient temperature, luminescence was measured by a ViewLux (Perkin Elmer) at 5 seconds exposure/plate.
(The purpose of a counterscreen is to sort out artefacts and off-target activity.)
On to `O=C1OCCN1C(=O)[C@H]1[C@H](c2ccc(Cl)cc2)C(c2cccc(Cl)c2)=NN1c1ccc(Br)cc1`, for which the activity change, negative = inhibition entry is “inactive”.

`COc1ccc2c(c1)O[C@@H](c1ccc3c(c1)OCO3)[C@H](OC(=O)NCc1ccco1)C2=O`: the activity change, negative = inhibition result was “inactive”.

On to `COCCn1c(C)cc(C2=NNC(=Nc3ccc(F)cc3)SC2)c1C`, for which the activity change, negative = inhibition result is “inactive”.

In the case of `O=C(Nc1nnc(C2CC2)s1)c1ccccn1`, the Potency was 10 µM (active).

As to `COc1cccc([C@@H]2Oc3ccc(Br)cc3C(=O)[C@H]2OC(=O)NCCc2ccc(OC)c(OC)c2)c1`, the activity change, negative = inhibition result was “inactive”.

Consider `CCc1cccc(OC2OC(CO)C(O)C(O)C2NC(C)=O)c1` (stereo not given), for which the activity change, negative = inhibition result was “inactive”.

For the compound `CCCCC/C=C\C/C=C\CCCCCCCCCC(=O)NCC(=O)O`, the activity change, negative = inhibition result is “inactive”.

As for `O=C1CCC[C@@H]2CC(N3CCCCC3)C[C@@H]3CCN1[C@H]23` (stereo not given in full), the activity change, negative = inhibition result is “inactive”.

Turning to `O=C1OCCN1C(=O)[C@H]1[C@H](c2ccc(F)cc2)C(c2ccccc2)=NN1c1ccc(Br)cc1`, the activity change, negative = inhibition entry was “inactive”.

Take `CC(=NCc1ccco1)C1=C(O)c2ccccc2C1=O`: the activity change, negative = inhibition entry was “inactive”.

Consider `Cc1ccccc1-c1ccc(C(=O)O)s1`, for which the activity change, negative = inhibition entry was “inactive”.

Turning to `C=C1c2cccc(OC)c2O[C@H](C(=O)OCC)[C@@H]1CCCCCC`, the activity change, negative = inhibition entry was “inactive”.

Turning to `Cc1csc(-c2coc3cc(O[C@@H]4O[C@H](CO)[C@@H](O)[C@@H](O)[C@H]4O)ccc3c2=O)n1`, the Potency is 3.55 µM (active).

Regarding `CC(C)(C)OC(=O)NCCCCC1=CC2=CC(=O)C(C)(OC(=O)c3cccs3)C(=O)C2=CO1` (stereo not given), the activity change, negative = inhibition entry is “inactive”.

For `C/C=C(\C)C(=O)O[C@H]1CC(C)=C2C(=O)C=C(C)C2[C@@H]2OC(=O)[C@@](C)(OC(=O)C=C(C)C)C21` (stereo not given in full), the activity change, negative = inhibition result is “inactive”.

Regarding `COC(=O)C/C=C/[C@@H](C)[C@H](NC(=O)OCC(Cl)(Cl)Cl)c1ccccc1`, the activity change, negative = inhibition entry was “inactive”.

`CCCCC/C=C\C/C=C\CCCCCCCCCC(N)=O`: the activity change, negative = inhibition entry is “inactive”.

Consider `CC1(OC(=O)C2CCCC2)C(=O)C=C2C=C(c3ccc(C#N)cc3)OC=C2C1=O` (stereo not given), for which the activity change, negative = inhibition result was “inactive”.

Take `COC(=O)C1=C(C(=O)OC)[C@@H]2N(C)c3ccccc3[C@@]23C[C@@H](C(=O)OC)N(C(C)=O)C3=N1`: the activity change, negative = inhibition was 0.685% [at 7.66 µM].

In the case of `O=c1c2ccccc2nc2n1C1(CCCCC1)Cc1ccccc1-2`, the activity change, negative = inhibition result was “inactive”.

For `COC(=O)c1ccc(NCC(=O)c2ccccc2)cc1`, the Potency was 10 µM (active).

As for `COc1cc(NC(=O)c2cc([N+](=O)[O-])ccc2Br)ccc1NC(=O)c1ccco1`, the activity change, negative = inhibition entry is “inactive”.

Turning to `Cc1ccc(-c2cn3cc([N+](=O)[O-])ccc3n2)cc1`, the activity change, negative = inhibition entry is “inactive”.

As to `COc1ccc(Cc2nc(-c3ccccn3)no2)cc1OC`, the activity change, negative = inhibition entry was “inactive”.

`Cc1occc1C(=O)Nc1cccc(Cn2cccn2)c1`: the activity change, negative = inhibition entry was “inactive”.

On to `COC(=O)C1=C(C(=O)OC)[C@@H]2N(C)c3ccccc3[C@@]23C[C@@H](C(=O)OC)N(C(=O)c2ccco2)C3=N1`, for which the activity change, negative = inhibition is -2.48% [at 7.66 µM].

With `COc1ccccc1C(=O)Nc1ccc(NC(=O)c2ccco2)c(C)c1`, the Potency was 10 µM (active).

Regarding `CCCCC/C=C\C/C=C\C/C=C\CCCCCCC(N)=O`, the activity change, negative = inhibition result was “inactive”.

`CCN1C(=O)N[C@@H](c2ccccc2)C(C(=O)OC)=C1C`: the activity change, negative = inhibition is -0.704% [at 7.66 µM].

As to `CCCCC1=CC2=CC(=O)C(C)(OC(=O)CC)C(=O)C2=CN1CCCOC(C)C` (stereo not given), the activity change, negative = inhibition was -3.21% [at 7.66 µM].

As for `O=C(Cc1cccs1)Nc1nnc(C2CC2)s1`, the activity change, negative = inhibition result was “inactive”.

In the case of `Cc1ccc(S(=O)(=O)N2CCC(=O)N([C@H](COCc3ccccc3)Cc3ccccc3)CC2)cc1`, the activity change, negative = inhibition is 5.82% [at 39.9 µM].

On to `COc1ccc(N=Cc2c(O)[nH]c3ccccc23)cc1OC`, for which the activity change, negative = inhibition result is “inactive”.

Take `COc1cc(/C=C/CO)cc(OC)c1O[C@@H]1O[C@H](CO)[C@@H](O)[C@H](O)[C@H]1O`: the activity change, negative = inhibition entry is “inactive”.

With `COc1cc(SC)ccc1C(=O)Nc1cc(C)ccn1`, the activity change, negative = inhibition result is “inactive”.

With `N#Cc1cccc(CS(=O)(=O)c2nnnn2-c2cc(C(F)(F)F)cc(C(F)(F)F)c2)c1`, the activity change, negative = inhibition entry is “inactive”.

Consider `c1ccc2[nH]c(-c3nc4ccccc4[nH]3)nc2c1`, for which the Potency is 11.2 µM (active).

Regarding `C=C(C)C(=O)c1ccc(F)cc1`, the activity change, negative = inhibition entry was “inactive”.

For `CCc1ccc(-c2cc(C(=O)NCc3ccco3)c3ccccc3n2)s1`, the activity change, negative = inhibition result was “inactive”.

`C=C(C(C)=O)C(O)c1ccc([N+](=O)[O-])cc1` (stereo not given): the activity change, negative = inhibition result is “inactive”.

With `O=c1oc2ccccc2cc1-c1csc(Nc2ccc(O)cc2)n1`, the activity change, negative = inhibition result is “inactive”.

On to `CC1=C(C/C=C(\C)CCCC(C)CCCC(C)CCCC(C)C)C(=O)c2ccccc2C1=O` (stereo not given), for which the activity change, negative = inhibition entry was “inactive”.

Consider `COc1ccc(NC(=O)c2cccc(NC(=O)c3ccco3)c2)c(OC)c1`, for which the activity change, negative = inhibition result is “inactive”.

As for `COc1ccc(-c2cn3ccsc3n2)cc1`, the activity change, negative = inhibition result was “inactive”.

On to `CC1(C)O[C@@H]2C[C@@H]3[C@H]4C[C@@H](F)C5=CC(=O)C=C[C@]5(C)[C@@]4(F)[C@@H](O)C[C@]3(C)[C@]2(C(=O)CO)O1`, for which the activity change, negative = inhibition entry was “inactive”.
